# Screens deposited in PubChem BioAssay by several laboratories.
# MazF activator: MazEF (E. coli) toxin RNase activation; P0AE70; actives 0.32% (n = 350,000); activation, % at 20 µM; FAM/BHQ RNA-DNA oligo cleavage fluorescence, 5 h; in the data active = activation above about 50%
# BoNT-F LC inh: blocks Botulinum neurotoxin F light chain protease. actives 0.22% (n = 360,000). inhibition, % at 10 µM. Multiplex microsphere protease cleavage assay, flow cytometry; in the data active = inhibition above about 35%, passing the limit was not always enough; inconclusive = no clear call, values can overlap the other calls; also: plate controls were buffer without enzyme for full effect and enzyme alone for no effect
# Anthrax LF inh2: anthrax lethal factor protease inhibition; P15917; multiplex microsphere protease cleavage assay, LF; inhibition, % at 10 µM; actives 0.12% (n = 360,000); also: plate controls were buffer without enzyme for full effect and enzyme alone for no effect
# Bead autofluor: compound fluorescence in toxin protease inhibitor counterscreen | compound autofluorescence counterscreen, microsphere flow cytometry; hits give high values | fluorescence intensity (test concentration not listed) | actives 3.1% (n = 360,000); in the data active = fluorescence intensity above about 16000; inconclusive = no clear call, values can overlap the other calls
# BoNT A protease: blocks Botulinum neurotoxin A light chain protease | inhibition, % at 10 µM | multiplex microsphere protease substrate cleavage, flow cytometry | actives 0.17% (n = 360,000); also: plate controls were buffer without enzyme for full effect and enzyme alone for no effect
# The depositor's hits bear a star; ? = inconclusive; / = no result given. The list is not random: actives were taken first. Their share in the collection is about 3.7%. Rule as the data show it, unless noted: active = inhibition above about 30%; inconclusive = no clear call, values can overlap the other calls; inactive = below that.
SMILES,MazF activator,BoNT-F LC inh,Anthrax LF inh2,Bead autofluor,BoNT A protease
COc1ccccc1NC(=O)CSc1nnc2ccc(-c3ccccn3)nn12,-11,11,8,4317,5
Cc1cc(C)cc(NC(=O)CC2NCCNC2=O)c1 (centres undefined),0,-2,-2,16440*,?
CCCN(CC(=O)Nc1ccccc1C)C(=O)Cc1n[nH]c(=O)c2ccccc12,-2,/,/,/,/
CCOC(=O)c1cnn(CCOC(=O)c2ccccc2F)c1NC(=O)c1ccccc1F,0,-39,-12,6708,-7
CN(C(=O)Nc1ccc(Cl)cc1)c1c2c(nn1C)CCCC2,2,-6,-3,23809*,?
CCCCNC(=O)c1sc2nc(C)cc(COC)c2c1-n1cccc1,1,-5,-6,16799*,-2
COc1cccc(CNCCSc2nnnn2C)c1OC,1,-6,-2,22850*,-2
CC1=CC(c2ccccc2)n2nc(NS(=O)(=O)c3ccc(C)cc3)nc2N1 (centres undefined),4,6,-1,9844,0
COc1cccc(C(=O)/C=C/Nc2cc(C)ccc2O)c1,8,-1,-2,23605*,0
CCOC(=O)[C@]12CCC=C1N(Cc1ccc(Cl)cc1Cl)C(=O)[C@H](CC(=O)N1CCOCC1)C2,/,-4,-7,5915,0
N#Cc1c(=O)c2nc(NCc3ccccc3)ncc2n2ccccc12,-4,0,3,23674*,0
COc1ccc(C2C(C#N)=C(C)NC3=C2C(=O)c2ccccc23)cc1 (centres undefined),9,-4,-1,9430,2
CCNc1nc(Oc2ccc(C(=O)OC)cc2)nc(SC)n1,0,-1,-13,22097*,0
O=C(NCCCN1CCCC1=O)Nc1ccc([N+](=O)[O-])cc1,4,11,-4,3590,-3
CC(=O)N(CCc1ccccc1)Cc1cc2cc(C)ccc2[nH]c1=O,-7,-23,-8,4478,-3
Cc1c(NC(=O)c2cc(-n3cnnc3)ccc2Cl)cccc1-c1nc2ccccc2s1,49,-3,-2,22973*,-1
COc1ccc(CNC(=O)c2cc3c(=O)n4ccccc4nc3n(Cc3cccnc3)c2=N)cc1,557*,2,4,8731,4
Cc1ccc2cc(-c3noc(C(C)(C)C)n3)c(=O)[nH]c2c1,-3,3,2,22460*,2
Cc1cc(C(=O)Nc2nccs2)c2cc(F)ccc2n1,4,?,-1,3076,1
Cn1c(=O)c2c(nc(Br)n2CCSc2nnnn2-c2ccccc2)n(C)c1=O,0,-2,0,20475*,-2
CC1(C(=O)NS(=O)(=O)c2cccc(Cl)c2)CCN1C(=O)C1(c2ccccc2)CC1 (centres undefined),/,4,-8,3521,0
CCN(CC)S(=O)(=O)c1cccc(C(=O)NC2CCCCC2)c1,2,-1,1,21448*,?
O=C(Nc1ccccc1N1CCN(C(=O)c2ccc(Cl)cc2)CC1)c1cc2ccccc2o1,-10,7,2,4183,1
Cc1ccc(C(=O)OCC(=O)N(Cc2ccccc2)C(C)C)cc1C,3,-4,-3,3016,0
Cc1ccc(NC(=O)c2ccc(OCc3c(C)noc3C)cc2)nc1,7,-68,-11,16600*,-40
SMILES,MazF activator,BoNT-F LC inh,Anthrax LF inh2,Bead autofluor,BoNT A protease
COc1ccc(C2C(=O)N(CCc3ccccc3)CC(=O)N2C2CCCCC2)cc1 (centres undefined),-2,-6,-4,25113*,-3
COc1ccccc1/C=C/C1=NC(=C\C=C/c2ccccc2)/C(=O)O1,-15,58*,7,3554,29
FC(F)(F)c1cccc(-c2cc3nc(NC4CCCCC4)ccn3n2)c1,/,-6,3,3771,0
O=C(CN1CCCCC1)N/N=C/c1ccc(Cl)cc1Cl,5,42*,3,3971,3
O=C(CCC(=O)OCc1cccc([N+](=O)[O-])c1)Nc1ccccc1Cl,-1,-1,-1,2567,0
CCOC(=O)Cn1c(C)nc2ccccc21,-2,-14,1,4886,0
Cc1ccc(S(=O)(=O)N2CCC(C(=O)OC(C)C(=O)NCc3ccc4c(c3)OCO4)CC2)cc1 (centres undefined),-12,-3,-1,23314*,?
CCC(CC)c1nnc(NC(=O)Oc2ccccc2)s1,1,42*,7,5722,4
N#Cc1cc(-c2ccccc2)cnc1Sc1ccc(Cl)cc1,-6,-3,-2,24808*,-2
COc1ccc(NC(=O)Nc2ccc(OC)cc2)cc1,6,4,6,2403,1
Cc1c(NC(=O)c2nn(CC(C)C)c(=O)c3ccccc23)c(=O)n(-c2ccccc2)n1C,1,/,/,/,/
Cc1ccc(C)n1-c1ccc(N2CCOCC2)cc1,10,-18,-15,15146,3
CCCCN1C(=O)NC(=O)C2(Cc3cc(C)ccc3N(C)C2)C1=O (centres undefined),-6,-2,-2,2947,0
CCCCNC(=O)c1cc2cc(CC)ccc2[nH]1,9,/,/,/,/
O=C(NCCOc1ccccc1)C1=CC=CN2CCS(=O)(=O)N=C12,11,5,1,3929,0
CC1(C)Cc2c(sc3nc(-c4cccs4)n(N)c(=O)c23)CO1,8,6,0,21380*,?
Cc1nn(C)c(C)c1/C=C/C(=O)c1cccs1,8,-7,1,3687,0
Cc1ccc(S(=O)(=O)N2CCN(C(=O)N3CCOCC3)CC2)cc1C,5,15,-4,4030,0
NC(=O)c1nc(C2CCCCC2)nc2c1[nH]c(=O)n2-c1ccc(F)cc1,86*,-8,2,4964,0
Cc1cccn2c(=O)c(/C=C(\C#N)S(=O)(=O)c3ccccc3)c(N3CCC(C(N)=O)CC3)nc12,-2,6,1,18714*,5
Cc1cccc(C)c1NC(=O)C1(C)CCC(=O)N1CCCn1ccnc1 (centres undefined),/,-7,-8,5408,-1
CCOC(=O)N1CCN(C(=O)c2ccc(S(=O)(=O)Nc3ccc(C)cc3)cc2)CC1,-3,-8,-3,3038,0
CCN(CC)CCCN(C(=O)c1cccc(C)c1)c1nc(-c2ccc(OC)cc2)cs1,-12,?,-9,4209,?
CC1CCCCN1C(=O)/C(=C\c1ccccc1)c1ccccc1 (centres undefined),0,5,0,21700*,5
CC(=O)Nc1ccc(NC(=O)CSc2nnc(-c3cccnc3)o2)cc1,7,-12,?,?,-1
CCOc1ccc(-c2cn[nH]c2N)cc1,2,-4,0,23738*,0
CCc1ccc(NC(=O)CSc2nc3c(c(=O)n(C)c(=O)n3C)n2C)cc1,19,-12,-7,6148,-1
O=C(Nn1c(O)c(C=C2N=c3ccccc3=N2)sc1=S)c1ccccc1,-5,65*,78*,7668,108*
CCOc1cc(NC(=O)c2ccccn2)c(OCC)cc1NC(=O)c1ccccc1,-2,-3,1,4637,0
